# For some assays here: Potency and affinity values are given separately. Activity calls are given as the source filed them.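 Rule for the calls, unless noted: active = primary screen activator hit with a dose response curve and TRPC4 channel activation at any tested dose; inactive = no activation, no dose response, or not a primary hit.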
# How the values were obtained:
# [1] = system: TRPC4 beta (transient receptor potential cation channel C4), mouse; experiment: TRPC4 cation channel opening, retest – cell-based, Fluo4 calcium, HEK293 TRPC4beta/mu-opioid, duplicates, 10 µM, confirmation (AID 2426;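 active = fluorescence ratio normalized to control raised more than 50% in primary screen plus both repeat runs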); conditions: Fluo4 calcium fluorescence, at 10 µM; active compounds read high
# [2] = system: transient receptor potential cation channel C4 beta (TRPC4), mouse; experiment: TRPC4 cation channel opening, second retest – cell-based, second round, Fluo4, HEK293 TRPC4beta/mu-opioid, 1 µM, confirmation (AID 2461;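 active = primary screen active and over 50% activation in each of two duplicate runs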); conditions: Fluo4 calcium fluorescence, at 1 µM; active compounds read high
# [3] = system: TRPC4 (transient receptor potential cation channel C4 beta), mouse; experiment: potentiation of DAMGO EC20 TRPC4 response – cell-based, second round, Fluo-4, HEK293 TRPC4beta/mu-opioid, 1 µM, confirmation (AID 2554;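 active = primary screen hit whose fluorescence ratio, in both repeats, exceeds the weak agonist control mean by 3 SD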); conditions: DAMGO EC20, Fluo-4 calcium flux, at 1 µM; active compounds read high
# [4] = system: TRPC4 beta (transient receptor potential cation channel C4), mouse; experiment: potentiation of DAMGO EC20 TRPC4 response – cell-based, Fluo-4, HEK293 TRPC4beta/mu-opioid, confirmation (AID 2555;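 active = primary screen hit whose calcium fluorescence ratio, in both repeats, exceeds the weak agonist control mean by 3 SD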); conditions: DAMGO EC20, Fluo-4 calcium flux, at 10 µM; active compounds read high
# [5] = target: Short transient receptor potential channel 4 (Mus musculus) (UniProt Q9QUQ5); experiment: blockers of DAMGO-evoked TRPC4 calcium flux – cell-based, Fluo4, HEK293 TRPC4beta/mu-opioid, confirmation (AID 2636;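 active = calcium signal cut by more than 3 SD below the full-agonist control yet still positive, in both repeats and the earlier primary screen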); conditions: at 10 µM; active compounds read high
# [6] = target: Short transient receptor potential channel 4 (Mus musculus) (UniProt Q9QUQ5); experiment: blockers of DAMGO-evoked TRPC4 calcium flux – cell-based, second round, Fluo4, HEK293 TRPC4beta/mu-opioid, 1 µM, confirmation (AID 2637;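 active = calcium signal ratio cut to more than 3 SD under the fully stimulated control mean yet still positive, in both repeats and the primary screen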;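 for inhibition: percent of integrated ratio relative to wells lacking test compound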); conditions: at 1 µM; active compounds read high
# [7] = target: Short transient receptor potential channel 4 (Mus musculus) (UniProt Q9QUQ5); experiment: calcium entry via TRPC4 opening agents – cell-based, HEK293 TRPC4/mu-opioid, Fluo-4 calcium, dose response (AID 434937)
# [8] = target: Short transient receptor potential channel 4 (Mus musculus) (UniProt Q9QUQ5); experiment: potentiation of DAMGO-evoked TRPC4 calcium signal – cell-based, HEK293 TRPC4/mu-opioid, Fluo-4 calcium, EC20 DAMGO, dose response (AID 434941;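 active = earlier screen potentiator hit that boosts the TRPC4 ion channel at some dose, with a dose response; inactive = no potentiation, no dose response, or not a prior hit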;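 note: calcium entry triggered by an EC20 dose of DAMGO at the co-expressed mu-opioid receptor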)
# [9] = target: Short transient receptor potential channel 6 (Mus musculus) (UniProt Q61143); experiment: TRPC6 blockade by TRPC4 inhibitor hits – cell-based, HEK293, membrane potential dye, duplicate, selectivity assay for TRPC4 inhibitor project, confirmation (AID 434948;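 active = active in primary screen and both duplicates, each dropping signal beyond three positive-control SD with fluorescence still positive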); conditions: HEK293 TRPC6, membrane potential dye fluorescence, at 10 µM, stimulated with maximal-effect acetylcholine; active compounds read high
# [10] = target: Short transient receptor potential channel 6 (Mus musculus) (UniProt Q61143); experiment: TRPC6 opening by TRPC4 activator hits – cell-based, HEK293, membrane potential dye, duplicate, selectivity assay for TRPC4 activator project, confirmation (AID 434950;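 active = membrane potential signal rise above negative control mean plus 3 SD in both duplicates, also active in the earlier TRPC4 screen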); conditions: HEK293 TRPC6, membrane potential fluorescence, at 10 µM; activation: active compounds read high; outcome: activation
# [11] = target: Short transient receptor potential channel 6 (Mus musculus) (UniProt Q61143); experiment: positive modulators of mouse TRPC6 channel – HEK293 cells, membrane potential dye, duplicate, selectivity assay for TRPC4 potentiator project, confirmation (AID 434952;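 active = compound raising the membrane signal above positive-control mean plus 3 SD in both repeats, and a primary screen hit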); conditions: HEK293 TRPC6, membrane potential dye fluorescence, at 10 µM, maximal acetylcholine added after compound; active compounds read high
# [12] = target: Short transient receptor potential channel 4 (Mus musculus) (UniProt Q9QUQ5); experiment: calcium flux activators in TRPC4/5HT1a cells, counter-screen for TRPC4 activator project, cell-based, second counter screen, HEK293 TRPC4/5HT1a, Fluo-4 (AID 434977;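 active = calcium signal rise above buffer-control mean plus 5 SD in both duplicates, and also a hit in the primary screen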); conditions: Fluo-4 calcium flux, at 10 µM; active compounds read high
# [13] = serotonin-gated TRPC4 signal block – cell-based, second counter screen, HEK293 TRPC4/5HT1a, Fluo-4, counter-screen for TRPC4 inhibitor project, confirmation (AID 434978;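 active = primary screen active whose calcium signal fell more than 3 SD beyond the full-serotonin control mean in both duplicate plates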;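 for outcome: serotonin given first at submaximal then at maximal dose after compound preincubation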); conditions: Fluo-4 calcium flux, at 10 µM, serotonin added to trigger calcium flux; active compounds read high
# [14] = system: TRPC4 (mouse), co-expressed with 5HT1a in HEK293; experiment: enhancement of serotonin-evoked TRPC4 response – cell-based, second counter screen, HEK293 TRPC4/5HT1a, Fluo-4, counter-screen for TRPC4 potentiator project, confirmation (AID 434979;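 active = signal rise over 3 SD above mean of control wells given weak agonist, in both repeats and first screen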); conditions: Fluo-4 calcium flux, at 10 µM, serotonin added at its EC20 dose; active compounds read high
# [15] = nonspecific calcium rise without TRPC4 – cell-based, HEK293 mu-opioid receptor line, counter-screen for TRPC4 activator project, confirmation (AID 449723;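 active = hit in primary screen, with calcium signal over 5 SD above buffer well mean in both duplicates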;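 note: counter screen cells carry the mu-opioid receptor alone and lack TRPC4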); conditions: HEK293 mu-opioid cells, Fluo-4 calcium fluorescence, at 10 µM; active compounds read high
# [16] = nonspecific potentiation of DAMGO calcium response – cell-based, HEK293 mu-opioid receptor line, counter-screen for TRPC4 allosteric potentiator project, confirmation (AID 449724;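 active = calcium signal rise more than 3 SD above the low-dose agonist control mean, in both duplicate plates and the primary screen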); conditions: HEK293 mu-opioid receptor cells, Fluo-4 calcium flux, at 10 µM, compound added before EC20 DAMGO stimulus; active compounds read high
# Chain of Short transient receptor potential channel 6 (Mus musculus) (Q61143 whole entry, looked up): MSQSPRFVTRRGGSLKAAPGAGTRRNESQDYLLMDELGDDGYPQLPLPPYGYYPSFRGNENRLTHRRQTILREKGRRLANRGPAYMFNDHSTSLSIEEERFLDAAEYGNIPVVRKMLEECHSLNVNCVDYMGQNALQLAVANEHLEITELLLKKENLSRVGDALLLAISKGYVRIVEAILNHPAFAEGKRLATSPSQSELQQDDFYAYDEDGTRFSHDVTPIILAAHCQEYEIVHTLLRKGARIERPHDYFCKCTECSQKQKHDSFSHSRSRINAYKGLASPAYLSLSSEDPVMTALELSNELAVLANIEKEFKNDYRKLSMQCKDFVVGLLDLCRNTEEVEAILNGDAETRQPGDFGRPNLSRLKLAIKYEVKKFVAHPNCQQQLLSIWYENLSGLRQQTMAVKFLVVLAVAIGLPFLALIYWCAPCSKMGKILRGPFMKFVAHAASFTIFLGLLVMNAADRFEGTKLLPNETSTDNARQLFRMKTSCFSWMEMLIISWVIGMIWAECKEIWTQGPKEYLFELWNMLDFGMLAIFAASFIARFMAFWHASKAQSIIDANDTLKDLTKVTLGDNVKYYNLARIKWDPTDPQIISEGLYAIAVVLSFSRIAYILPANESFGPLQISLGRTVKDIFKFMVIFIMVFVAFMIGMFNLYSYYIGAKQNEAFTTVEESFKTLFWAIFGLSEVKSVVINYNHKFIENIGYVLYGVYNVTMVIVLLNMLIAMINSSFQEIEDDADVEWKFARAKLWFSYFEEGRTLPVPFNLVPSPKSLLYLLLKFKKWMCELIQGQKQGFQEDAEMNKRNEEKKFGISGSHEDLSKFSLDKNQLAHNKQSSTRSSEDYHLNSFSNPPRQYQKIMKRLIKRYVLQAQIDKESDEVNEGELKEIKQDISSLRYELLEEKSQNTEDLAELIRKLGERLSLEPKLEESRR
# Chain of Short transient receptor potential channel 4 (Mus musculus) (Q9QUQ5 whole entry, looked up): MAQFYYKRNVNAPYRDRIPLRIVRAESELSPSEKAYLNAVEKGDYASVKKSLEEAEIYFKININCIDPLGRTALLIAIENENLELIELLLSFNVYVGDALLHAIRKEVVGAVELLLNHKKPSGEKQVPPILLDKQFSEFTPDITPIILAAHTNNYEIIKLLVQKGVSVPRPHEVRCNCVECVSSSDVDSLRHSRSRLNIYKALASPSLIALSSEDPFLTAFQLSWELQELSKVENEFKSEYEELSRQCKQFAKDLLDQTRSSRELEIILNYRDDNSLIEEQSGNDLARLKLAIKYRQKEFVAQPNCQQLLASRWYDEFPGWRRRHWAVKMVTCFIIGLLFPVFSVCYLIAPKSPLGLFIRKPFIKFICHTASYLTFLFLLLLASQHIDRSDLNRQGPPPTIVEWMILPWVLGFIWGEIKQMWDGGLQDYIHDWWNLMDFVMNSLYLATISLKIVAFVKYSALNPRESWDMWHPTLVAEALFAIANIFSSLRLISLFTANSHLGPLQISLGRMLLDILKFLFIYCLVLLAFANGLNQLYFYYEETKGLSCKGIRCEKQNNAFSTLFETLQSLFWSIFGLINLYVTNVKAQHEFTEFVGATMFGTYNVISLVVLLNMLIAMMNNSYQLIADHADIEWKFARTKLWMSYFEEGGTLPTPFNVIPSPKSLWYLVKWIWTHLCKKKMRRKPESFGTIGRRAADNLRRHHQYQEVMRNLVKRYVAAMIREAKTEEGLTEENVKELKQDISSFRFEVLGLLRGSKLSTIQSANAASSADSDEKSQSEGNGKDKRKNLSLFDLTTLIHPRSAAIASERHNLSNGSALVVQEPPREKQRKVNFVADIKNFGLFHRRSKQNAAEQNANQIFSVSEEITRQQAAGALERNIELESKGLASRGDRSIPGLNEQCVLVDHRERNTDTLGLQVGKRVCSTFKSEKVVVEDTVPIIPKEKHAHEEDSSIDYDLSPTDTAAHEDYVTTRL
Compound,outcome [1],outcome [2],outcome [3],outcome [4],inhibition [5],inhibition [6],outcome [7],outcome [8],outcome [9],outcome [10],outcome [11],outcome [12],inhibition [13],outcome [14],outcome [15],outcome [16],outcome [6],inhibition [9],outcome [13],outcome [5]
Cc1cccc2nc(CSc3ccc(Cl)cc3)cn12,inactive,inactive,inactive,inactive,90% (active),52% (active),inactive,inactive,inactive,inactive,inactive,inactive,21.9% (active),inactive,inactive,inactive,,,,
COc1ccc(OC)c(Nc2cc(C)nc3ccc(C)cc23)c1,inactive,inactive,inactive,inactive,38% (active),,inactive,inactive,,inactive,inactive,inactive,,inactive,inactive,inactive,inactive,41% (active),inactive,
Oc1c(CN2CCCCC2)cc(Br)c2cccnc12,inactive,inactive,inactive,inactive,93% (active),,inactive,inactive,inactive,inactive,inactive,inactive,4.44% (active),inactive,inactive,inactive,inactive,,,
O=C1Nc2cc(C(=O)NCCCN3CCOCC3)ccc2S/C1=C/c1ccccc1F,inactive,inactive,inactive,inactive,,,inactive,inactive,inactive,inactive,inactive,inactive,,inactive,inactive,inactive,inactive,,inactive,inactive
O/N=C/c1ccccc1Oc1ccc(Cl)cc1,inactive,inactive,inactive,inactive,98% (active),,inactive,inactive,inactive,inactive,inactive,inactive,7.58% (active),inactive,inactive,inactive,inactive,,,
CCCCOc1ccc(Nc2cc(Cl)ccc2C(=O)O)cn1,inactive,inactive,inactive,inactive,,,inactive,inactive,inactive,inactive,inactive,inactive,27.6% (active),inactive,inactive,inactive,inactive,,,inactive
CC(C)(C)CC(C)(C)NCC(O)COc1ccc2c(c1)CCC2 (centres undefined),inactive,inactive,inactive,inactive,100% (active),,inactive,inactive,inactive,inactive,inactive,inactive,,inactive,inactive,inactive,inactive,,inactive,
Fc1ccccc1COc1ccc(Br)cc1CNCC1CCCO1 (centres undefined),inactive,inactive,inactive,inactive,91% (active),42% (active),inactive,inactive,,inactive,inactive,inactive,16.8% (active),inactive,inactive,inactive,,39.5% (active),,
Nc1cc(=O)nc(SCC(=O)N2CCN(c3ccccc3)CC2)n1-c1ccc(F)cc1,inactive,inactive,inactive,inactive,95% (active),45% (active),inactive,inactive,inactive,inactive,inactive,inactive,43.7% (active),inactive,inactive,inactive,,,,
Cc1ccc(OCCn2c(C)nc3ccccc32)cc1,inactive,inactive,inactive,inactive,94% (active),61% (active),inactive,inactive,inactive,inactive,inactive,inactive,13% (active),inactive,inactive,inactive,,,,
c1ccc2[nH]c(CCCCc3nc4ccccc4[nH]3)nc2c1,inactive,inactive,inactive,inactive,85% (active),55% (active),inactive,inactive,inactive,inactive,inactive,inactive,40.6% (active),inactive,inactive,inactive,,,,
Cc1ccc(O)c(CNc2nc3ccccc3[nH]2)c1,inactive,inactive,inactive,inactive,96% (active),76% (active),inactive,inactive,inactive,inactive,inactive,inactive,24.5% (active),inactive,inactive,inactive,,,,
CN1CCN(c2ccc(NC(=O)c3ccc(-c4ccc(Cl)cc4)o3)cc2)CC1,inactive,inactive,inactive,inactive,85% (active),58% (active),inactive,inactive,inactive,inactive,inactive,inactive,,inactive,inactive,inactive,,,inactive,
CC(=O)N1CCN(c2ccccc2NC(=O)c2ccc3ccccc3c2)CC1,inactive,inactive,inactive,inactive,85% (active),74% (active),inactive,inactive,inactive,inactive,inactive,inactive,36.5% (active),inactive,inactive,inactive,,,,

# Source: PubChem BioAssay
